Rtt109 Vps75 = C. albicans Rtt109 histone acetyltransferase inhibition | Q5AAJ8 | purified Rtt109/Vps75, ThioGlo CoA-SH fluorescence, 4 h | inhibition, % at 34.9 µM | hit rate 0.16% among 330,000;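 active means inhibition of at least 50% in every replicate; inconclusive means best replicate reaches 50% inhibition but some replicates fall short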
Target sequence (Q5AAJ8 whole entry, looked up): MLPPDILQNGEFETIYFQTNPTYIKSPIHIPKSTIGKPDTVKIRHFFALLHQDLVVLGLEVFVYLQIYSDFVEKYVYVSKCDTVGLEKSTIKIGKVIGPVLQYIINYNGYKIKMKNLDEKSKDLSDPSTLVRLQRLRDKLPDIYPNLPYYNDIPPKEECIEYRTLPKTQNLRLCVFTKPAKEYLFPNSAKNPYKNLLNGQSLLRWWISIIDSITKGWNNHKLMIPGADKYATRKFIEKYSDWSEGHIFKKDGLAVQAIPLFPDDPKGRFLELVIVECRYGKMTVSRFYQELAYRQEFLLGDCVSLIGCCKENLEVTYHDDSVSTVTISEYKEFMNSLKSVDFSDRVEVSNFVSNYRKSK
Wnt act = activates Wnt/beta-catenin signaling in a reporter cell assay; activator, plate reader; activation, % at 9.35 µM; hit rate 1.2% among 300,000; in the data active means activation above about 30%, passing the limit was not always enough; inconclusive means no clear call, values can overlap the other calls;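 further: 0% = neutral control wells and 100% = positive control wells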
Statin myotox sup = protects C2C12 myotubes from simvastatin toxicity. ATP luminescence, 48 h; scaled: DMSO 0, geranylgeraniol control 100. rescue of ATP level, % at 7.49 µM. hit rate 0.78% among 330,000. AID 602340;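 active means mean ATP rescue above about 67%, or every replicate alone reaching that limit, limit read from the data, passing the limit was not always enough; inconclusive means no clear call, values can overlap the other calls; inactive means mean under the limit and some replicate under it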;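 further: myotubes were challenged with 10 µM simvastatin during compound exposure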
MITF TRPM1 HTS = activators of MITF-driven TRPM1 promoter activity in SK-MEL-5 cells. SK-MEL-5 TRPM1-promoter luciferase, 24 h; % of positive control, neutral wells = 0. activation, % at 12.5 µM. hit rate 0.75% among 300,000;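 active means mean activation of at least 80% with every replicate also reaching 80%; inconclusive means mean reaches 80% but some replicate falls short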;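 further: 0% = neutral control wells and 100% = parthenolide positive control wells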
esBAF inh = SWI/SNF esBAF complex inhibition; mouse ES cells, Bmi1-luciferase knock-in reporter, 24 h; 100% = twice the neutral-well signal; reporter increase, % at 12.5 µM; hit rate 2% among 350,000; in the data active means activation above about 40%; inconclusive means no clear call, values can overlap the other calls;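 further: 0% = median of the plate's neutral control wells and 100% = double that signal; a rise in the Bmi1 reporter signal indicates esBAF inhibition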
Active calls of the source: *; ? = inconclusive; nt = not tested or not shown. Rows were chosen to be rich in hits. Some 3.1% of all compounds tested hit in one or more screens of this group.

SMILES | Rtt109 Vps75 | Wnt act | Statin myotox sup | MITF TRPM1 HTS | esBAF inh
CNC(=O)C[C@H]1CC[C@H]2[C@H](COc3ccc(NC(=O)Nc4ccc(Cl)cc4)cc3C(=O)N2C)O1 | nt | nt | 5 | nt | 2
O=C(Cc1ccncc1)NCC[C@H]1CC[C@H](NC(=O)Nc2ccc(F)cc2)[C@@H](CO)O1 | nt | nt | 2 | nt | 1
Oc1oc(-c2ccccc2)nc1C=NCc1ccccc1 | 9 | 16 | 13 | 103* | 56*
C[C@H](CO)N1C[C@H](C)[C@H](CN(C)Cc2ccccc2)Oc2c(NS(=O)(=O)c3ccc(Cl)cc3)cccc2C1=O | nt | nt | -2 | nt | -3
CN(N=Nc1ccccc1C(=O)O)C1CCCCC1 | nt | 38* | 33 | nt | -1
COc1ccc(S(=O)(=O)N2CCCCC2c2cc(C(=O)Nc3ccc4c(c3)OCO4)no2)cc1 (stereo not given) | nt | -1 | -11 | nt | 16
CC(C)c1ccc(/C=N/Nc2ccc(C(=O)O)cc2)cc1 | 13 | -26 | nt | -67 | nt
Cc1cc(C)nc(Nc2n[nH]c(-c3ccccc3C)n2)n1 | -16 | 14 | nt | 58 | nt
O=C(Cc1ccccc1)N1C[C@@H]2[C@H](c3ccccc31)[C@H](CO)N2C(=O)C1CCCCC1 | nt | nt | 2 | nt | -1
Fc1ccc2cc(CCO[C@H]3CCCCO3)ncc2c1 | 10 | 32* | -5 | 40 | -29
C[C@H](O)C#Cc1cnc2c(c1)C(=O)N([C@H](C)CO)C[C@H](C)[C@@H](CN(C)C(=O)c1ccc(F)cc1)O2 | nt | nt | 9 | nt | -4
O=C1/C(=C/c2ccc(N3CCCC3)cc2)NC(=S)N1C1CC1 | -3 | nt | -32 | 55 | 48*
Cn1cc(Br)c(C(=O)NC(=S)N2CCN(c3ccccn3)CC2)n1 | -7 | -1 | nt | 2 | nt
CCOC(=O)c1[nH]c2ccc(OC)cc2c1NC(=S)N1CCN(C(=O)OCC)CC1 | 16 | 5 | -15 | -3 | -7
Cc1cc(-c2nc3cccnc3s2)ccc1NS(=O)(=O)c1cccs1 | -7 | 25 | -16 | nt | 45*
O=C(Nc1ccc(Cl)cc1)N[C@H]1CC[C@@H](CCn2cc(-c3ccccc3F)nn2)O[C@H]1CO | nt | nt | 10 | nt | -7
CO[C@@H](CN(C)C(=O)c1cnccn1)[C@H](C)CN([C@H](C)CO)S(=O)(=O)c1ccc(F)cc1 | nt | nt | 5 | nt | 5
O=C(NCc1ccccc1)c1cccc(COc2cc(Cl)ccc2Cl)c1 | 3 | 11 | -2 | 70 | 71*
Brc1ccc(N=C/C=C/C=C/Nc2ccc(Br)cc2)cc1 | nt | 12 | 9 | -15 | 68*
O=[N+]([O-])c1ccc(Nc2ccc(F)cc2)nc1 | 0 | nt | nt | 10 | nt
Cc1ccc(S(=O)(=O)Nc2ccc3c(c2)C(=O)N([C@@H](C)CO)C[C@H](C)[C@H](CN(C)Cc2ccc(C(=O)Nc4ccccc4N)cc2)O3)cc1 | nt | nt | ? | nt | -26
CCC(=O)Nc1ccc2c(c1)C(=O)N(C)[C@@H]1CC[C@@H](CC(=O)N3CCCCC3)O[C@@H]1CO2 | nt | nt | 12 | nt | -3
CC(C)(C)c1[nH]nc2c1C(c1ccoc1)C(C#N)=C(N)O2 (stereo not given) | 4 | 0 | 92* | 9 | -4
C[C@@H]1CN([C@@H](C)CO)C(=O)c2cc(C#Cc3ccccc3F)cnc2O[C@@H]1CN(C)C(=O)c1ccc2c(c1)OCO2 | nt | nt | 13 | nt | -5
Cc1n[nH]c(=O)n1-c1ccc(OCc2ccccc2)cc1 | -1 | 5 | -1 | 51 | 44*
SMILES | Rtt109 Vps75 | Wnt act | Statin myotox sup | MITF TRPM1 HTS | esBAF inh
COCC(=O)Nc1ccc2c(c1)[C@@H]1C[C@H](CC(=O)N3CCN(C)CC3)O[C@@H](CO)[C@@H]1O2 | nt | nt | -6 | nt | 3
COC(=O)C1=C(C)NC(=O)CC1c1cc(Br)ccc1F (stereo not given) | 1 | -1 | 111* | -7 | 3
COc1ccc2nc(C)[nH]c(=O)c2c1 | -1 | nt | -5 | -2 | -2
O=C(COc1ccc(F)cc1)c1c(O)cc(O)cc1O | 10 | 19 | -2 | 27 | -14
CCN(CC)C(=O)c1ccc(NS(=O)(=O)c2ccc(/C=C/C(=O)O)cc2)cc1 | 28 | 0 | nt | -8 | nt
Cc1ccc(-n2nnnc2CNC(=O)c2ccc([N+](=O)[O-])o2)cc1C | 3 | 4 | 80* | -63 | 9
COC(=O)c1sccc1NC(=O)Nc1ccc(C)cc1 | 2 | -2 | 7 | 20 | 44*
O=C(NCC1CCCO1)c1ccc(Cl)c(F)c1F (stereo not given) | nt | nt | 84* | 8 | -5
CC(=O)c1sc(N/N=C/c2cccc([N+](=O)[O-])c2)nc1C | 3 | 15 | 4 | 105* | 60*
COCC(=O)N1C[C@H](C)[C@H](OC)CN(C)C(=O)c2ccc(NC(=O)Nc3ccccc3)cc2OC[C@@H]1C | nt | nt | 15 | nt | 6
O=C(Nc1ccc2c(c1)[C@@H]1C[C@H](CC(=O)N3CCCCC3)O[C@@H](CO)[C@@H]1O2)C1CCC1 | nt | nt | 2 | nt | 0
CC(C)C(=O)Nc1nnc(COc2ccc(Cl)cc2)s1 | -20 | 23 | nt | nt | nt
CC(C)Cc1ccc(-c2cc3nc(NCCOc4ccccc4)ccn3n2)cc1 | nt | 0 | 9 | nt | 58*
CS(=O)(=O)Nc1ccc2c(c1)[C@H]1C[C@H](CC(=O)N3CCc4ccccc4C3)O[C@H](CO)[C@H]1O2 | nt | nt | 1 | nt | 8
O=C(COC(=O)c1cccc(S(=O)(=O)N2CCOCC2)c1)Nc1nc(-c2ccccc2Cl)cs1 | -5 | nt | nt | nt | 52*
COc1ccc(-c2ccc(C(=O)C3CC3)cc2)cc1 | 2 | 27 | -17 | 107* | 37
O=C(N[C@H]1CC[C@@H](CCNC(=O)c2cnccn2)O[C@H]1CO)c1ccc2c(c1)OCO2 | nt | nt | 2 | nt | -4
COc1ccc(C(=O)Nc2ccc3c(c2)OC[C@@H](C)NC[C@H](C)[C@H](OC)CN(C)C3=O)cc1 | nt | nt | 10 | nt | -2
O=C(O)c1cc(N/N=C/c2ccc(N3CCOCC3)cc2)ccc1Cl | 21 | 37* | 8 | -47 | 13
CCC(Sc1nc2ccccc2c(=O)[nH]1)C(=O)Nc1ccc(C(C)=O)cc1 (stereo not given) | -1 | 7 | -5 | 51 | 70*
Cc1ccc(NC(=S)Nc2cccc3cnccc23)cc1 | nt | 26 | -4 | -11 | 68*
CN1CCN(C(=O)C[C@@H]2C[C@H]3c4cc(NC(=O)NC5CCCC5)ccc4O[C@H]3[C@@H](CO)O2)CC1 | nt | nt | -6 | nt | 4
COc1cccc2oc3ccc(C#Cc4ccccn4)cc3c(=O)c12 | 2 | 40* | -27 | 45 | 1
Cc1nc(-c2cc(-c3nc(-c4ccc(C(F)(F)F)cc4)no3)no2)cs1 | 1 | 0 | -4 | -3 | -3
OCC1(CCOc2ccccc2)CCN(Cc2ccccc2C(F)(F)F)CC1 | 14 | 41* | -1 | 3 | -4
